Measurements as given in paper PMC7819943, “Rice protein-binding microarrays: a tool to detect cis-acting elements near promoter regions in rice”.
The full ranking holds about 39,000 sequences; the median of “fluorescence intensity (a.u.)” is about 4,300, and the highest 2% start at about 39,000. Shown is part of a subset that was picked to be rich in the highest values.

target: T1, OsSMF1 (Oryza sativa, UniProt Q6ZLB0 1-436); assay: protein-binding microarray (RPBM); PBS, 2% BSA, 51.3 ng/ul salmon testes DNA, 50 uM zinc acetate, 200 nM TF, 25 C, 1 h; high values mean tight binding; conditions: protein: recombinant; tags: N-terminal polyhistidine and DsRed monomer fusion (pET32a); chain copies: 2; label: CyDye5-dUTP incorporated in the synthesized complementary strand; 3' TTTTT single-stranded linker to array surface; dsDNA, one strand shown
T1 sequence: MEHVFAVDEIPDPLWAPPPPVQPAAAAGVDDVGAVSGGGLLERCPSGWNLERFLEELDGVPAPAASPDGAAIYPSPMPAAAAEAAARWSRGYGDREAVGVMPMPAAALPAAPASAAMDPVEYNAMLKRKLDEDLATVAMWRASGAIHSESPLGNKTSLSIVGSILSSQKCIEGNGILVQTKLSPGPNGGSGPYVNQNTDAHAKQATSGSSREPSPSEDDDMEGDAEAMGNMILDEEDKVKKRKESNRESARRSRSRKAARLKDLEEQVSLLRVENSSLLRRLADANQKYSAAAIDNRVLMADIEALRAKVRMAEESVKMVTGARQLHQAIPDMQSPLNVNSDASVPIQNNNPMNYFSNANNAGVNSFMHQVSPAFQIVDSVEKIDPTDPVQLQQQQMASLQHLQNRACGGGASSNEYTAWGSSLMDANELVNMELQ
In short: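 Binding signal is reported as fluorescence intensity per feature (arbitrary units) from an Axon 4000B scanner. Incubation used 200 nM of each Ni–NTA-purified, N-terminally polyhistidine- and DsRed-fused transcription factor from E. coli BL21-CodonPlus on a double-stranded custom Agilent array for 1 h at 25 °C, with 50 µM zinc acetate in the buffer, followed by washing.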

Row | Sequence | binding signal
1 | GCTTCTGCTGTGGCTGTGCTGAGCTTTCACAGTCACAGCCCGGAGTCACCTAGTGCAG | 3550 fluorescence intensity (a.u.)
2 | CAGTCCACATAACCTGAACCCAGCGTCAATCCGCAAGCAACGGAGTCACCTAGTGCAG | 40200 fluorescence intensity (a.u.)
3 | GCGGTGGCGGTTGGGGTGGCGAGTGGGGAGGAGGAGGCGGCGGAGTCACCTAGTGCAG | 5880 fluorescence intensity (a.u.)
4 | ACCTAAACGAGCCAACACGCACGCTCATCGCATCTTTGCGCGGAGTCACCTAGTGCAG | 3810 fluorescence intensity (a.u.)
5 | GACCCCGGTTTTGTCCCACGTGGCGGCTGACTCAGCGTGGCGGAGTCACCTAGTGCAG | 22500 fluorescence intensity (a.u.)
6 | GATGTGACGTGATGTGATGGAAAGTTGGGAGTTGGGGAAACGGAGTCACCTAGTGCAG | 6040 fluorescence intensity (a.u.)
7 | TCTGAGTTACTTCCAAGTTGACTAGTTACCTCTTACTACCCGGAGTCACCTAGTGCAG | 3260 fluorescence intensity (a.u.)
8 | CTCTCCTCTTTGCATGCATTCCTCCTGCCAAGAGTGCTGACGGAGTCACCTAGTGCAG | 3400 fluorescence intensity (a.u.)
9 | GCCGCCCGCGCGCGACCGCGTGACGTCGCAGCCGCACCGACGGAGTCACCTAGTGCAG | 6080 fluorescence intensity (a.u.)
10 | ATTTTATTGGGATCAAATTACCACGTAGGCGCCACGTCAACGGAGTCACCTAGTGCAG | 20900 fluorescence intensity (a.u.)
11 | CTTCTCCTGCATGGCAAGTCGCTGATCACAACTACGCATCCGGAGTCACCTAGTGCAG | 3610 fluorescence intensity (a.u.)
12 | ATTTGTAAACAATGTTACTATCACTTTATCAGATGAAGAACGGAGTCACCTAGTGCAG | 34600 fluorescence intensity (a.u.)
13 | AATCAATACAAAGTCTGAAAGCCATTATGGTGGCAGTAATCGGAGTCACCTAGTGCAG | 61300 fluorescence intensity (a.u.)
14 | ACGGTAGGAGCTGCAGCGGTCGGGGTGGGAGCAGGGGTCGCGGAGTCACCTAGTGCAG | 3440 fluorescence intensity (a.u.)
15 | TGTGTTCTGCAATGCATAATTGCACCAGTTCTAGTACCTGCGGAGTCACCTAGTGCAG | 45300 fluorescence intensity (a.u.)
16 | GTTCAATTCCTGCTGGATGCACGTGAACCGGAACGTTCCACGGAGTCACCTAGTGCAG | 52000 fluorescence intensity (a.u.)
17 | CTAATGCCACGTAAGTGCCACGTGGCATGAAAACCGGGTTCGGAGTCACCTAGTGCAG | 46300 fluorescence intensity (a.u.)
18 | CGAACATAAGTTAGTGACGCATGCCTCAAAATGAAAAGGACGGAGTCACCTAGTGCAG | 41400 fluorescence intensity (a.u.)
19 | GTCAAAGTTATAAAAGTTTGACCTCAACTTTGTCCAAAACCGGAGTCACCTAGTGCAG | 24200 fluorescence intensity (a.u.)
20 | ACCTGTGAATGTCTCTAGTGTGACGACTCTACTTCAGTTTCGGAGTCACCTAGTGCAG | 4050 fluorescence intensity (a.u.)
21 | TTTCAGTAGCGTCGGCTGCTCTATCTACTTGCATTGCCTGCGGAGTCACCTAGTGCAG | 41000 fluorescence intensity (a.u.)
22 | GCTCGAATTGCCACGTAAGCGCCACGTCAATGCCACGTCACGGAGTCACCTAGTGCAG | 65500 fluorescence intensity (a.u.)
23 | CATAGATGGGCTCATCAGTAATGCTCCATATCAACACGACCGGAGTCACCTAGTGCAG | 35200 fluorescence intensity (a.u.)

Row | Sequence | binding signal
24 | TCTTGATGATGTGGAGTTTATGGAAACTATGTCTAGTGTTCGGAGTCACCTAGTGCAG | 7560 fluorescence intensity (a.u.)
25 | GAAGGCGGCGGGGTGGCGAAGTGGCGAGGAGGAGACGGGGCGGAGTCACCTAGTGCAG | 4910 fluorescence intensity (a.u.)
26 | ATGTTTGTGAAGTGACATATCACATATTGATCTATCATACCGGAGTCACCTAGTGCAG | 5200 fluorescence intensity (a.u.)
27 | AGAATTTTGCAGACCGAGGCTTGGCCACCGAGGCGCAAGCCGGAGTCACCTAGTGCAG | 3790 fluorescence intensity (a.u.)
28 | CCGCGCCGTCCCTCCTGACGCGGCGTCTCGCCGCCGCCGCCGGAGTCACCTAGTGCAG | 3780 fluorescence intensity (a.u.)
29 | GCAGACGGCGCGGTCGACCCACCGTCTGCCACGTCAGCTTCGGAGTCACCTAGTGCAG | 37200 fluorescence intensity (a.u.)
30 | CTCCACACAGACACACATCCCACCCCACCCACATACACACCGGAGTCACCTAGTGCAG | 3610 fluorescence intensity (a.u.)
31 | CATTCCTCTCTTTCCCCTCATCCCTATAAATCCAACATTTCGGAGTCACCTAGTGCAG | 3440 fluorescence intensity (a.u.)
32 | CCTCGTCCGCCTTGGTCTTCTTCCAGCCGAGGAGCAACCGCGGAGTCACCTAGTGCAG | 48200 fluorescence intensity (a.u.)
33 | GGGTCATATAGAGACGACGATCAAATTTACCTTATTTTAACGGAGTCACCTAGTGCAG | 3240 fluorescence intensity (a.u.)
34 | CCTCCTCAACGCCGCCACCTCATCCGTCCATACAGCGCCGCGGAGTCACCTAGTGCAG | 7110 fluorescence intensity (a.u.)
35 | TCCCGCTCACCACCACGCCACGTCACCGATCCGCGCAACCCGGAGTCACCTAGTGCAG | 22400 fluorescence intensity (a.u.)
36 | ATATGGCCTTCGGTGGTATCCACGTAGAGCTTTACGTTAACGGAGTCACCTAGTGCAG | 4810 fluorescence intensity (a.u.)
37 | GTTGTTGTTCTTGGATGTGAATGTGAATAATGTGATGTTTCGGAGTCACCTAGTGCAG | 3350 fluorescence intensity (a.u.)
38 | ATCAAAATAGATTAAAGTTTAGTTTTAACGAAACTAGTTTCGGAGTCACCTAGTGCAG | 3180 fluorescence intensity (a.u.)
39 | GTGCATAAATTTATTAAAATAGAAAATTAATGCAGTGCCACGGAGTCACCTAGTGCAG | 4660 fluorescence intensity (a.u.)
40 | AGCCAGCCCAAAAGCCACGCCGTCCACTCCATCTCCGCCTCGGAGTCACCTAGTGCAG | 48000 fluorescence intensity (a.u.)
41 | CACCCGCACCCGCCCGCACGGCCGCGCCCGCGTCACCACCCGGAGTCACCTAGTGCAG | 6150 fluorescence intensity (a.u.)
42 | CGGCTTCCCGACGGTGGCGGCGCACGTGGGCGAGGCTGAGCGGAGTCACCTAGTGCAG | 3800 fluorescence intensity (a.u.)
43 | GATCAACCTTATTTCTGCAAGCAAATCAAAGAAACAAGCACGGAGTCACCTAGTGCAG | 41700 fluorescence intensity (a.u.)
44 | GGCGTTCTGCCGCCTGGCGCCGCTCGTCACGTACGAGGACCGGAGTCACCTAGTGCAG | 3350 fluorescence intensity (a.u.)
45 | TTGTCCATCAATGGAGATGATGATGCCATGATCAAATGATCGGAGTCACCTAGTGCAG | 3370 fluorescence intensity (a.u.)
